Active and inactive are the calls of the source. Rule for the calls: active = hit-call score of the fitted dose curve at least 0.9, where 1 is the maximum; inactive = score below 0.9.

Read-out in the assay: CD40, CD40 (gene 958)
Description: BSK_LPS_CD40: BioMAP Diversity Plus: LPS Assay for CD40 Biomarker Activity (AID 2283076). The following applies: primary human HUVEC with PBMC; actives raise or lower the signal. As to the method: BSK_LPS is a cell-based, multiplexed-readout assay that uses umbilical vein endothelium and peripheral blood mononuclear cells, a human vascular primary cell co-culture, with measurements taken at 24 hours after chemical dosing in a 96-well plate.BSK_LPS_CD40 is an assay component measured in the BSK_LPS assay. It measures CD40 antibody related to regulation of gene expression using ELISA technology.Data from the assay component BSK_LPS_CD40 was analyzed into 1 assay endpoint. This assay endpoint, BSK_LPS_CD40, was analyzed with bidirectional fitting relative to DMSO as the negative control and baseline of activity. Using a type of binding reporter, gain or loss-of-signal activity can be used to understand changes in the signaling as they relate to the gene CD40. Furthermore, this assay endpoint can be referred to as a primary readout, because this assay has produced multiple assay endpoints where this one serves a signaling function. To generalize the intended target to other relatable targets, this assay endpoint is annotated to the cytokine intended target family, where the subfamily is inflammatory factor.
The levels of cell surface (or secreted, indicated by the prefix "s") biomarker endpoints were measured by ELISA. Overt cytotoxicity to cells in confluent adherent cultures (all systems other than the BT system) was assessed by measuring total protein levels using sulforhodamine B (SRB) staining in parallel cultures at the time of biomarker measurements, indicated as SRB endpoints. For proliferation assays for adherent cell types, individual cell types are cultured at sub-confluence and relative cell numbers quantified by SRB staining at time points optimized for each system (48 h: 3C and CASM3C systems; 72 h: BT and HDF3CGF systems; 96 h: SAg system). SRB was performed by staining cells with 0.1% SRB after fixation with 10% TCA and reading wells at 560 nm.Viability and proliferation of PBMC (T cells) was quantified by Alamar Blue reduction for the SAg and BT systems. For PBMC viability (referred to as PBMC Cytotoxicity within the assay endpoint names), cells were plated (75,000/well in a 96-well plate) and then chemical samples added for 1 h before addition of activators, SEB and TSST-1 (20 ng/mL final concentration each). Cells were incubated for 90 h. Then, Alamar Blue (20 uL/well) (Invitrogen, Cat DAL1100) was added for 6 h, and the plates were read with a fluorescence microplate reader at 546/580 nm (excitation/emission). For PBMC proliferation, cells were plated and activated as above but incubated for only 16 h prior to addition of Alamar Blue. Plates were read after 6 h.
Turning to `Cn1cc[nH]c1=S`, the result was inactive.

For `CCCC(CCC)C(=O)O`, the result was inactive.

Regarding `CCCCCOC(C)=O`, the outcome was inactive.

As to `CCCCCCCC/C=C\CCCCCCCC(=O)OC[C@@H](O)[C@H]1OC[C@H](O)[C@H]1O`, the outcome was inactive.

For `CCN(CC)C(=S)SSC(=S)N(CC)CC`, the AC50 was 30.4 µM (active).

As for `FC(F)(F)C(F)(F)C(F)(F)C(F)(F)C(F)(F)C(F)(F)I`, the result was inactive.

As to `OCc1c[nH]c2ccccc12`, the outcome was inactive.

For `Cc1nc(-c2ccccn2)ncc1C(=O)Nn1cc(C)c2cc(F)ccc21`, the result was inactive.

With `CCCCC(CC)C(=O)OCCOCCOCCOC(=O)C(CC)CCCC` (stereo not given), the result was inactive.

As for `CC(C)c1nnc2ccc(-c3ocnc3-c3cc(F)ccc3F)cn12`, the result was inactive.

Take `C[Si](C)(C)C(F)(F)C(F)(F)C(F)(F)F`: the outcome was inactive.

As for `NC(=O)NN=Cc1ccc([N+](=O)[O-])o1`, the outcome was inactive.

Consider `OCCC(F)(F)C(F)(F)C(F)(F)C(F)(F)F`, for which the outcome was inactive.

`COCc1nnc(-c2ccc[n+]([O-])c2)n1-c1c(Cl)c(Cl)cc2[nH]c(=O)c(=O)[nH]c12`: the result was inactive.

As for `OCC(CO)(CO)CO`, the result was inactive.

Regarding `CCCCCCCCCCCCCCO`, the AC50 was 36.6 µM (active).

Consider `CCCCOC(=O)c1ccccc1`, for which the result was inactive.

As to `FC(F)(F)COC(OCC(F)(F)F)OCC(F)(F)F`, the outcome was inactive.

`O=C(O)c1cccc(C[C@@H]2COc3ccc(OCc4nc5cc(F)ccc5s4)cc3[C@@H]2O)c1`: the result was inactive.

In the case of `OC(CCl)CCl`, the result was inactive.

Regarding `c1ccc2ncccc2c1`, the result was inactive.

Regarding `CCn1nc(C)c2c1C(=O)NCC(c1ccc(O)cc1)=N2`, the result was inactive.

As to `C[C@]12C=CC(=O)C=C1CC[C@H]1[C@@H]3C[C@@H](O)[C@](O)(C(=O)CO)[C@@]3(C)C[C@H](O)[C@@]12F`, the outcome was inactive.

As to `OC[C@H]1O[C@@](CO)(O[C@H]2O[C@H](CO)[C@@H](O)[C@H](O)[C@H]2O)[C@@H](O)[C@@H]1O`, the result was inactive.

With `CNC(C)=O`, the result was inactive.

As for `FC(F)C(F)(F)COCC1CO1` (stereo not given), the outcome was inactive.

For `O=C(NO)C1(NS(=O)(=O)c2ccc(Oc3ccc(F)cc3)cc2)CCOCC1`, the result was inactive.

Turning to `O=C(O)c1ccc2c(c1)nc(C(=O)NC1CCN(C3CC3)CC1)n2Cc1cc(-c2ccc(Cl)s2)on1`, the result was inactive.

On to `CCCCCCCC1CCC(=O)O1` (stereo not given), for which the outcome was inactive.

For the compound `NCC(F)(F)C(F)(F)C(F)(F)C(F)(F)F`, the result was inactive.

As for `CCOC(N)=O`, the outcome was inactive.

In the case of `O=C(O)[C@H](O)[C@@H](O)C(=O)O`, the result was inactive.

As to `O=S(=O)(O)CCC(F)(F)C(F)(F)C(F)(F)C(F)(F)C(F)(F)C(F)(F)F`, the outcome was inactive.

`Cc1ccc(S(=O)(=O)NC(=O)NN2CCCCCC2)cc1`: the result was inactive.

As for `CCCOc1ccc(S(=O)(=O)N2CCN(CC)CC2)cc1-c1nc2c(CC)n(Cc3ccccn3)nc2c(=O)[nH]1`, the result was inactive.

As to `CCCc1ccccc1`, the outcome was inactive.

For the compound `Nc1ccn([C@@H]2O[C@H](CO)[C@@H](O)[C@@H]2O)c(=O)n1`, the result was inactive.

Turning to `OC(O)(C(F)C(O)(O)C(F)(F)F)C(F)(F)F`, the outcome was inactive.

On to `CC(=O)c1ccccc1`, for which the result was inactive.

Regarding `CCc1ccc(O)c(C(C)(C)C)c1`, the result was inactive.

As usually defined, the AC50 is the concentration giving half of the maximal activity seen.

The values are drawn from PubChem BioAssay (EPA / NIEHS).
